Measurements published in PubChem BioAssay (NCATS).
Several values for one entry are separate records, joined by “and”; a condition that tells them apart may be missing. Equal entries are not always repeated. Results filed as inconclusive are left out. Entries that show only a call come without a potency. Activity calls are given as the source filed them. Unless noted, calls follow the shape of the dose curve; as a rule, active = well fitted inhibition curve with a large enough effect; inconclusive = small, poorly fitted or top-dose-only effect; inactive = flat fitted curve, though single readings scatter.

Biological target: Ubiquitin carboxyl-terminal hydrolase 1 (Homo sapiens) (UniProt O94782)
Assay: Inhibitors of USP1/UAF1: Pilot qHTS (AID 504865);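 also: rhodamine fluorescence freed from ubiquitin-rhodamine substrate followed over time; top concentration of the series differs between compounds; nearly all actives have a fitted effect of over 35% in size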
Settings: purified USP1/UAF1, Ub-rhodamine cleavage fluorescence; series mostly up to 54.9 µM
Method in brief: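 USP1/UAF1 complex at 1 nM preincubated 15 min at room temperature with compound, then Ub-Rho substrate added at 150 nM final. Fluorescence (480/540 nm) read kinetically in 50 mM HEPES pH 7.8, 0.5 mM EDTA, 1 mM TCEP, 0.1 mg/ml BSA, 0.01% Tween-20.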

Sequence of Ubiquitin carboxyl-terminal hydrolase 1 (Homo sapiens) (O94782 whole entry, looked up): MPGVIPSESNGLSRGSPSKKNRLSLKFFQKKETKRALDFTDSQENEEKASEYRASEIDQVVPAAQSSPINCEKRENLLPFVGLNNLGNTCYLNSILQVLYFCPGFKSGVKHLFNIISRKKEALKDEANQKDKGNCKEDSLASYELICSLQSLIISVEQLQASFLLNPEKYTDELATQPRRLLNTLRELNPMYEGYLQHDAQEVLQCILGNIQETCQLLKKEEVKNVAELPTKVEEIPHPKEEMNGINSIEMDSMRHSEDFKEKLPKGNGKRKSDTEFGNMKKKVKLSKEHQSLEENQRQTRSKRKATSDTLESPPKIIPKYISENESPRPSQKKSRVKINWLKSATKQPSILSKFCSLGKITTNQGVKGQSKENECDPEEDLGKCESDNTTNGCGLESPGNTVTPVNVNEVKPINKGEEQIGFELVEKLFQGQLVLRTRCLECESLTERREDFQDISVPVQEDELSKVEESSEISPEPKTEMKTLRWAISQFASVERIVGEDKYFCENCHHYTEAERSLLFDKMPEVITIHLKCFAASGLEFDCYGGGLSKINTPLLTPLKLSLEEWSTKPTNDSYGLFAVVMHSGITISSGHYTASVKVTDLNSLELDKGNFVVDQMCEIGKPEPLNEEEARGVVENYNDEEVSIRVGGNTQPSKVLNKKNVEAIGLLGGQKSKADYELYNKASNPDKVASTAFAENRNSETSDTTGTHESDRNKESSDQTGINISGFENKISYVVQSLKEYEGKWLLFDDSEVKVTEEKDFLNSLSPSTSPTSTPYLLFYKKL

| SMILES | Potency |
| --- | --- |
| CN(C)Cc1ccccc1-c1ccc2ncnc(N(C)C)c2c1 | inactive |
| COc1ccc2[nH]cc(CCNc3ncncc3-c3ccccc3C(F)(F)F)c2c1 | inactive |
| COc1cccc(Cn2c(=O)cnc3cnc(N(C)C)nc32)c1 | inactive |
| c1ccc2c(NCCN3CCOCC3)nc(-c3ccc4c(c3)OCO4)nc2c1 | inactive |
| CN(C)c1nc(-c2cccc(NS(C)(=O)=O)c2)nc2ccccc12 | inactive |
| CN1CCN(c2nc(-c3cccnc3)nc3ccccc23)CC1 | inactive |
| O=c1cnc2cnc(N3CCOCC3)nc2n1Cc1cccs1 | inactive |
| COc1ccccc1CNc1ncncc1-c1ccccc1C(F)(F)F | inactive |
| COc1ncc2nc(-c3cccs3)c(=O)n(CCC#N)c2n1 | inactive |
| COc1ccccc1-c1nccc(N2CCN(C)CC2)n1 | inactive |
| COc1ccccc1CNc1ncnc2ccc(-c3ccc(C(=O)N(C)C)cc3)cc12 | inactive |

Biological target: Glucocorticoid receptor (Homo sapiens) (UniProt P04150)
Assay: qHTS assay for small molecule antagonists of glucocorticoid receptor signaling (AID 588533; active = well fitted inhibition curve with a large enough effect in the signal ratio, with a control signal flat, not every such curve was filed as active; the % refers to the signal ratio;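 also: cells stimulated with 2 nM dexamethasone as agonist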)
Settings: HeLa MMTV-bla, GRE beta-lactamase ratio, antagonist mode, 18 h; series mostly up to 76.8 µM
Method in brief: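 Antagonist-mode qHTS: compound titrations added to GRE-bla HeLa cells, then dexamethasone 2 nM final; 18 h, 37 C. CCF4 FRET fluorescence normalized to dexamethasone and DMSO; IC50 from Hill fit.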

Sequence of Glucocorticoid receptor (Homo sapiens) (P04150 whole entry, looked up): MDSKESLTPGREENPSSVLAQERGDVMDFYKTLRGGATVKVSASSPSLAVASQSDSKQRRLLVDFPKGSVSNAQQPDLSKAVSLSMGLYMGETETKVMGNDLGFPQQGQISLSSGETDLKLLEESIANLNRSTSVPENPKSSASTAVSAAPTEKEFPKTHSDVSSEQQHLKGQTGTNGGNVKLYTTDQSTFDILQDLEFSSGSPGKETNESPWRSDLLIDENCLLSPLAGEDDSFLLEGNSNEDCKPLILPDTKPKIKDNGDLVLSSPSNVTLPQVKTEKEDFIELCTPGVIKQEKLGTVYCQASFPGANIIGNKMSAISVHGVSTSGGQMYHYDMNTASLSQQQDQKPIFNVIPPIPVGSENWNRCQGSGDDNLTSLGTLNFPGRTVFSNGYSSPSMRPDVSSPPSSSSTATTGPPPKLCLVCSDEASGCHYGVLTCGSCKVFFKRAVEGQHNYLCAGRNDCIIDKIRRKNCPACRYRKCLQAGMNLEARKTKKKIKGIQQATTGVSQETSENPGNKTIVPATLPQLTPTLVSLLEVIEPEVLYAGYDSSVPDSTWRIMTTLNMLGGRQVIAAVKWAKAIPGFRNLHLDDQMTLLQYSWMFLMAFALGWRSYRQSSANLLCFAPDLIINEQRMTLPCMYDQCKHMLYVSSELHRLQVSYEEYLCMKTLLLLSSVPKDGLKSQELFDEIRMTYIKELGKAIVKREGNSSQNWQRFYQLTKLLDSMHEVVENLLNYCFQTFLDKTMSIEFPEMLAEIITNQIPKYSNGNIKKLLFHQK

| SMILES | Potency |
| --- | --- |
| C=CCc1ccc(OC)c(OC)c1 | inactive |
| C=C(C)C1CC=C(C)C(O)C1 (configuration not stated) | inactive |
| CC1=C2[C@H](/C=C(\C)C(=O)O)CC[C@@H](C)[C@H]2CC1 | inactive |

Biological target: Peroxisome proliferator-activated receptor gamma (Homo sapiens) (UniProt P37231)
Assay: qHTS assay for small molecule agonists of peroxisome proliferator-activated receptor gamma signaling (AID 588536; active = well fitted curve in the direction sought with a large enough effect in the signal ratio, with a control signal flat, not every such curve was filed as active; the % refers to the signal ratio)
Settings: HEK293 PPARg-UAS-bla, beta-lactamase ratio, 16 h, percent of rosiglitazone response, DMSO as zero; series mostly up to 76.7 µM
Method in brief: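 Compound treatment: 16 h, 37 C, HEK293 GeneBLAzer cells. Detection: CCF4, 2 h RT. Values: Hill-fit EC50, efficacy as % of 2 uM rosiglitazone.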

Sequence of Peroxisome proliferator-activated receptor gamma (Homo sapiens) (P37231 whole entry, looked up): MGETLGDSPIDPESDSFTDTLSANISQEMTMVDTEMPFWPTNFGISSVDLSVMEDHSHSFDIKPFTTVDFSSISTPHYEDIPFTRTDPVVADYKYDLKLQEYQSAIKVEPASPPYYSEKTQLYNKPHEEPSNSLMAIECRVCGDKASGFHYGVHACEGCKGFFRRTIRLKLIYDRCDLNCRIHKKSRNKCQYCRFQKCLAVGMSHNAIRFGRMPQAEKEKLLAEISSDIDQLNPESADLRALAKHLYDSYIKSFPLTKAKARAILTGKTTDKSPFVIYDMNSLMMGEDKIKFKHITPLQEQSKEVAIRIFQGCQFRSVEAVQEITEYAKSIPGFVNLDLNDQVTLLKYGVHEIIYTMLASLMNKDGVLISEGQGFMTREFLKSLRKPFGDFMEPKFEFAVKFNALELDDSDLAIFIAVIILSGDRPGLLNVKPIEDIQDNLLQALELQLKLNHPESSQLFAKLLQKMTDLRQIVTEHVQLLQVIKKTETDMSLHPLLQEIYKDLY

| SMILES | outcome |
| --- | --- |
| C=CCc1ccc(OC)c(OC)c1 | inactive |
| C=C(C)C1CC=C(C)C(O)C1 (configuration not stated) | inactive |
| CC1=C2[C@H](/C=C(\C)C(=O)O)CC[C@@H](C)[C@H]2CC1 | inactive |

Biological target: Thyroid hormone receptor beta (Homo sapiens) (UniProt P10828)
Assay: qHTS assay for small molecule agonists of thyroid hormone receptor beta signaling (AID 588545; calls by dose curve)
Settings: TR-UAS-bla GripTite HEK 293, beta-lactamase ratio, agonist mode, 18 h, percent of T3 response, DMSO as zero; series mostly up to 76.7 µM
Method in brief: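 In this cell-based screen, titrated compounds act on HEK 293 cells held in medium with 2% charcoal/dextran FBS, NEAA and pyruvate for 18 hrs at 37 C. Responses are expressed relative to T3 (10 nM) as 100% and basal DMSO as 0%.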

Sequence of Thyroid hormone receptor beta (Homo sapiens) (P10828 whole entry, looked up): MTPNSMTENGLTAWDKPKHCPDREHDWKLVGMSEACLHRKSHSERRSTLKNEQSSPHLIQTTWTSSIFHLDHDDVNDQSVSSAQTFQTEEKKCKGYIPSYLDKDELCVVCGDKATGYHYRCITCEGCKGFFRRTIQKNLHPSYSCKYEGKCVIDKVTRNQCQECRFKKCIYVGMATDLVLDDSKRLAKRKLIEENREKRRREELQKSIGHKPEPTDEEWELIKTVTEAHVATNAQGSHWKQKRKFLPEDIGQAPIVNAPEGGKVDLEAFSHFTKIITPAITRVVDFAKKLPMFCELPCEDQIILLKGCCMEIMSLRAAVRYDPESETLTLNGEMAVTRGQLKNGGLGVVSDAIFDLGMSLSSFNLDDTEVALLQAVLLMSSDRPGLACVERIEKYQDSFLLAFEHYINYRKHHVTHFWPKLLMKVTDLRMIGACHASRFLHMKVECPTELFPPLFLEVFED

| SMILES | outcome |
| --- | --- |
| C=CCc1ccc(OC)c(OC)c1 | inactive |
| C=C(C)C1CC=C(C)C(O)C1 (configuration not stated) | inactive |
| CC1=C2[C@H](/C=C(\C)C(=O)O)CC[C@@H](C)[C@H]2CC1 | inactive |
| CCCCCCCCCCCC(=O)O | inactive |

Test system: not listed separately
Assay: qHTS assay for small molecule antagonists of retinoid X receptor alpha signaling (AID 588546; active = well fitted inhibition curve with a large enough effect in the signal ratio, with a control signal flat, not every such curve was filed as active; the % refers to the signal ratio;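 also: cells stimulated with 9-cis-retinoic acid as agonist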)
Settings: HEK293T RXRa-UAS-bla, beta-lactamase ratio, antagonist mode; measured here: W530 green channel, cytotoxicity proxy
Method in brief: (§1)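 Beta-lactamase reporter inhibition, read as CCF4 fluorescence ratio (ex 405, em 460/530 nm) after 2 h at RT. HEK293T UAS-bla cells, 2500/well, were stimulated with 9-cis-RA at 500 or 100 nM final alongside test compound for 18 h at 37 C.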

| SMILES | max response |
| --- | --- |
| C=CCc1ccc(OC)c(OC)c1 | -6.05% and 0.363% |
| C=C(C)C1CC=C(C)C(O)C1 (configuration not stated) | -6.28% |
| CC1=C2[C@H](/C=C(\C)C(=O)O)CC[C@@H](C)[C@H]2CC1 | 26.2% |
| CCCCCCCCCCCC(=O)O | 24.4% and 28.8% |

Biological target: Retinoic acid receptor RXR-alpha (Homo sapiens) (UniProt P19793)
Assay: as above
Settings: HEK293T RXRa-UAS-bla, beta-lactamase ratio, antagonist mode
Method in brief: as §1

Sequence of Retinoic acid receptor RXR-alpha (Homo sapiens) (P19793 whole entry, looked up): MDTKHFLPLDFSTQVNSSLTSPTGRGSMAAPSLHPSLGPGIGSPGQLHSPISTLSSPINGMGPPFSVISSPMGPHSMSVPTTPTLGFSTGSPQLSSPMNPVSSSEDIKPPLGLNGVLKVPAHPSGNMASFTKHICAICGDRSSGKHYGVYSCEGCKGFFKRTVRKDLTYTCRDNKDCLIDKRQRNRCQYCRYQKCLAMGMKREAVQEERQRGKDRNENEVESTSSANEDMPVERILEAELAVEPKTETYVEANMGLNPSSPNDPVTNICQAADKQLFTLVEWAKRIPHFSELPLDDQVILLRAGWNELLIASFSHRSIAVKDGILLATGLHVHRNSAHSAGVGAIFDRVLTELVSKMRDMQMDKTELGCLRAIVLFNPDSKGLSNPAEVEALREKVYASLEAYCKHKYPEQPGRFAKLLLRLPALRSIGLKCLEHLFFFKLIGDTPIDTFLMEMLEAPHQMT

| SMILES | max response |
| --- | --- |
| C=CCc1ccc(OC)c(OC)c1 | 9.84% (inactive) and -24.7% (inactive) |
| C=C(C)C1CC=C(C)C(O)C1 (configuration not stated) | 5.08% (inactive) |
| CC1=C2[C@H](/C=C(\C)C(=O)O)CC[C@@H](C)[C@H]2CC1 | -25.2% (inactive) |
| CCCCCCCCCCCC(=O)O | -14.3% (inactive) and -10.1% (inactive) |

Biological target: Thyroid hormone receptor beta (Homo sapiens) (UniProt P10828)
Assay: qHTS assay for small molecule antagonists of thyroid hormone receptor beta signaling (AID 588547; active = well fitted inhibition curve with a large enough effect in the signal ratio, with a control signal flat, not every such curve was filed as active; the % refers to the signal ratio;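 also: cells stimulated with 0.4 nM T3 agonist during compound exposure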)
Settings: TR-UAS-bla HEK293, beta-lactamase ratio, antagonist mode, 18 h
Method in brief: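 TR-UAS-bla GripTite HEK293 cells in 2% charcoal/dextran FBS medium were preincubated 4 h at 37 C, given compound (0.59 nM to 92 uM) plus 0.4 nM T3 (final) for 18 h, then CCF4 for 2 h at RT; Hill fit gave IC50.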

| SMILES | activity change % (negative = inhibition) |
| --- | --- |
| C=CCc1ccc(OC)c(OC)c1 | 11.4% (inactive) |
| C=C(C)C1CC=C(C)C(O)C1 (configuration not stated) | 0.818% (inactive) |
| CC1=C2[C@H](/C=C(\C)C(=O)O)CC[C@@H](C)[C@H]2CC1 | 11.8% (inactive) |
